This passage reports log2 fold change results from the supplement of paper PMC10849652.

Of roughly 8,800 targets only a part is listed; those with a hit were picked by preference. About 0.5% of all pairs of compound and target were hits. A number with no mark means an inactive call.

Chain of UniProt O43824 (O43824 whole entry, looked up): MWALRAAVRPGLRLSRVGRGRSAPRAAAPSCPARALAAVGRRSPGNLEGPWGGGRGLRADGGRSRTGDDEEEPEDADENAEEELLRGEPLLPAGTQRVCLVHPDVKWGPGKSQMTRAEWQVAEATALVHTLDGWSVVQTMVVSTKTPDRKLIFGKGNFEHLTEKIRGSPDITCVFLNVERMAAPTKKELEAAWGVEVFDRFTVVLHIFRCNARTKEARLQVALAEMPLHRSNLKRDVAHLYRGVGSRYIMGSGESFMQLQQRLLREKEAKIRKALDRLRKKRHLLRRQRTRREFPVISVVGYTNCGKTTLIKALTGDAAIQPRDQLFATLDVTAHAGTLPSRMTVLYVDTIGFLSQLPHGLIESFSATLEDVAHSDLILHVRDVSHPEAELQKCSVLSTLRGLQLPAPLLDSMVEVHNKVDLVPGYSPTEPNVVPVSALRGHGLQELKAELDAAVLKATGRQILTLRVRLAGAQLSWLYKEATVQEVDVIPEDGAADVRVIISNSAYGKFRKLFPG
Chain of UniProt Q7Z5Y7 (Q7Z5Y7 whole entry, looked up): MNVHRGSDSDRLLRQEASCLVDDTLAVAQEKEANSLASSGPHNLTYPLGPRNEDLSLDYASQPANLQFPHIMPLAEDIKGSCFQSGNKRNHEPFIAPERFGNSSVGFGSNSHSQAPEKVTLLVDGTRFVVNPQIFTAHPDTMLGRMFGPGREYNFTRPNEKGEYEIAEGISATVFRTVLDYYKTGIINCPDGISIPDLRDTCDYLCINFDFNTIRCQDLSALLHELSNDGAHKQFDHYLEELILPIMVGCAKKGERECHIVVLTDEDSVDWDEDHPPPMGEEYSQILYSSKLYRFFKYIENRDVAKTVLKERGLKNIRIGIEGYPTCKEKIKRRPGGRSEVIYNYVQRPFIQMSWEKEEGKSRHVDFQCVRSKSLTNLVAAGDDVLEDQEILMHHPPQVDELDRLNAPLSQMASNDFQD
Chain of UniProt Q8TF64 (Q8TF64 whole entry, looked up): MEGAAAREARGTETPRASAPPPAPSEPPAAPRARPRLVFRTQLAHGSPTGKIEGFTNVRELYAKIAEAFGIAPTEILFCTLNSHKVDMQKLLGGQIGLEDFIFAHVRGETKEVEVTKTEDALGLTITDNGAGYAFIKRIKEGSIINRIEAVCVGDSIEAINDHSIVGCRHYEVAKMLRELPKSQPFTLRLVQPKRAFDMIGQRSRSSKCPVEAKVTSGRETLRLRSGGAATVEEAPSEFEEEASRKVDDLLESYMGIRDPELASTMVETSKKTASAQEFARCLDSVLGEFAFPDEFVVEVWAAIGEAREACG
Chain of UniProt Q9Y573 (Q9Y573 whole entry, looked up): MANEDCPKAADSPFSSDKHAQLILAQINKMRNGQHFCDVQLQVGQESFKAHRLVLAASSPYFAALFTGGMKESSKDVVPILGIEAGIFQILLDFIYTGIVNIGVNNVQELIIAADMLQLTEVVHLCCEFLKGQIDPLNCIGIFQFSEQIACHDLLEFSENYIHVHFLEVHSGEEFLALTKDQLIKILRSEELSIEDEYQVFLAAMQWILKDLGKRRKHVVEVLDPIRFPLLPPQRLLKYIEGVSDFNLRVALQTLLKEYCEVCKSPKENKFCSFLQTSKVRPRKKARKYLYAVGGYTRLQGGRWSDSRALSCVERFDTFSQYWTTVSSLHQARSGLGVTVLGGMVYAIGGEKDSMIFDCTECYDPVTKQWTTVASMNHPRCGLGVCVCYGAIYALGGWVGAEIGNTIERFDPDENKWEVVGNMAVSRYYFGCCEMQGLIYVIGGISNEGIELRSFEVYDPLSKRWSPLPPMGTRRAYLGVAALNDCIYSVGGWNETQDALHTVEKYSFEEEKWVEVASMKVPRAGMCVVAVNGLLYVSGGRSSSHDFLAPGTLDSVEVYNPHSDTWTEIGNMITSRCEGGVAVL
Chain of UniProt P17096 (P17096 whole entry, looked up): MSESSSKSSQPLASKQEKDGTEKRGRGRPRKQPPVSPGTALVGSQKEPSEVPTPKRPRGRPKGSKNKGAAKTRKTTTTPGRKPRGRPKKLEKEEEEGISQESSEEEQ
Chain of UniProt Q68E01 (Q68E01 whole entry, looked up): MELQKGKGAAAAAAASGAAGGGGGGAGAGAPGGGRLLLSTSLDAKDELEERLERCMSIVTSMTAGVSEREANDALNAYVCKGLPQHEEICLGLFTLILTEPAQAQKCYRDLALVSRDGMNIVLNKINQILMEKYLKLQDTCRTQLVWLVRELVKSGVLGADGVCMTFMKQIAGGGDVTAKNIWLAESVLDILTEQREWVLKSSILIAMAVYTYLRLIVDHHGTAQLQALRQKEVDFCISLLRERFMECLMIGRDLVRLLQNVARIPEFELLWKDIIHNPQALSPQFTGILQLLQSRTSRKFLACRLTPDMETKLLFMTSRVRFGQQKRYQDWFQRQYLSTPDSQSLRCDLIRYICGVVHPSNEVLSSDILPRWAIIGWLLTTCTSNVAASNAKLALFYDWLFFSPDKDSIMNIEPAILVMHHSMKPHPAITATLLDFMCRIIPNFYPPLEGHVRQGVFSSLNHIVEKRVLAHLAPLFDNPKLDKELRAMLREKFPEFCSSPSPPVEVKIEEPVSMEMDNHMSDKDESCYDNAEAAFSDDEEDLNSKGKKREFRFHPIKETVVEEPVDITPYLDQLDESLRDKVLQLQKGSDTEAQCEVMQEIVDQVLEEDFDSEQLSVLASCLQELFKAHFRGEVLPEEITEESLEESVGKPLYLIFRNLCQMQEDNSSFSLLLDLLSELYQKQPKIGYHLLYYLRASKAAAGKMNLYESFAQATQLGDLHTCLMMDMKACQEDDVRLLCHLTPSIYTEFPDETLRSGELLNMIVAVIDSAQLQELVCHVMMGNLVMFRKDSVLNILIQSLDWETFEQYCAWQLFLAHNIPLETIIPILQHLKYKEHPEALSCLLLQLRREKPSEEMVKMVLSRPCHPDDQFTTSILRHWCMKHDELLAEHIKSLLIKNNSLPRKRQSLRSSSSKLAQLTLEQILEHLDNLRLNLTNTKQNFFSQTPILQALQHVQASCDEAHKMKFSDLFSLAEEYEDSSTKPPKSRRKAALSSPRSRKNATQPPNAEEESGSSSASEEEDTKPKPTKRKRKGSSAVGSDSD
Chain of UniProt P09211 (P09211 whole entry, looked up): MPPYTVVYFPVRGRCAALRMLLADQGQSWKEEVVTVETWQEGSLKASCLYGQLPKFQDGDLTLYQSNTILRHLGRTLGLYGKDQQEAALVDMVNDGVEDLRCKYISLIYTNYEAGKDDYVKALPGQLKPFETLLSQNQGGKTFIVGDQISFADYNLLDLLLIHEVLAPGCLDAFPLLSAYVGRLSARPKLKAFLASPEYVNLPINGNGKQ
Chain of UniProt Q9Y4H2 (Q9Y4H2 whole entry, looked up): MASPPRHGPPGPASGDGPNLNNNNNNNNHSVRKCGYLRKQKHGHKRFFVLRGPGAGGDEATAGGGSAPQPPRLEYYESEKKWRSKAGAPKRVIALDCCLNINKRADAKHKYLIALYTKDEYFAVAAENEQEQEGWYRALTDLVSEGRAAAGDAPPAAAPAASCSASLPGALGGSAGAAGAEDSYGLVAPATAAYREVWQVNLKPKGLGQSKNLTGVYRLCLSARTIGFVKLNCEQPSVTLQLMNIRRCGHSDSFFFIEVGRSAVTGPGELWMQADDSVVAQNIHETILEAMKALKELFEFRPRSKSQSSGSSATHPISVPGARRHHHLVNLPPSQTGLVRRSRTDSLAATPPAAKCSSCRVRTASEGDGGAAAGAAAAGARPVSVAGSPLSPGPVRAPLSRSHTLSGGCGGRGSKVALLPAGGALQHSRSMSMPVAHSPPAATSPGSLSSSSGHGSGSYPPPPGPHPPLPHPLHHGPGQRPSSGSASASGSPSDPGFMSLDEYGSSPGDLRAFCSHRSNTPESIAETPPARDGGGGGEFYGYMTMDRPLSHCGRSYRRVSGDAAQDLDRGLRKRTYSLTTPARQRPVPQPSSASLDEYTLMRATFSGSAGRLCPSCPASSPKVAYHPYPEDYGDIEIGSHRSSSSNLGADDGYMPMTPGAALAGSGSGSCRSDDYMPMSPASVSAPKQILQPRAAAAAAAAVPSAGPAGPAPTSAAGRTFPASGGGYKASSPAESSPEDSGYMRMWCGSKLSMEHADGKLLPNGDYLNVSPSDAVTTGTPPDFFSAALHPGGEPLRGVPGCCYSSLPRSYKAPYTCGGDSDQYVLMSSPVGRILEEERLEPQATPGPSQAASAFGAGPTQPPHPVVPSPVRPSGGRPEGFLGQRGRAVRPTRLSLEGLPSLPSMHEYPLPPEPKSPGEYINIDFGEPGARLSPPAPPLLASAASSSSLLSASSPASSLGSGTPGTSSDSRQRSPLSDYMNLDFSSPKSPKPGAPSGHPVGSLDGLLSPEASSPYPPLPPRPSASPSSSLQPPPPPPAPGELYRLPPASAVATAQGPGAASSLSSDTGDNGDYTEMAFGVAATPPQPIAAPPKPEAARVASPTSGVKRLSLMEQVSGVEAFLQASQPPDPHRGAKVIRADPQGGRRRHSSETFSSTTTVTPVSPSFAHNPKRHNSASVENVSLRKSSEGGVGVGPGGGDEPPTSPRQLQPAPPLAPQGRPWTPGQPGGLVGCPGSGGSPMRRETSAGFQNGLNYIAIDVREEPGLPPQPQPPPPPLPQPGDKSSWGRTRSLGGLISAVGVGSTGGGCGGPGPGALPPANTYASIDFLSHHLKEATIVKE
Chain of UniProt Q9UKP3 (Q9UKP3 whole entry, looked up): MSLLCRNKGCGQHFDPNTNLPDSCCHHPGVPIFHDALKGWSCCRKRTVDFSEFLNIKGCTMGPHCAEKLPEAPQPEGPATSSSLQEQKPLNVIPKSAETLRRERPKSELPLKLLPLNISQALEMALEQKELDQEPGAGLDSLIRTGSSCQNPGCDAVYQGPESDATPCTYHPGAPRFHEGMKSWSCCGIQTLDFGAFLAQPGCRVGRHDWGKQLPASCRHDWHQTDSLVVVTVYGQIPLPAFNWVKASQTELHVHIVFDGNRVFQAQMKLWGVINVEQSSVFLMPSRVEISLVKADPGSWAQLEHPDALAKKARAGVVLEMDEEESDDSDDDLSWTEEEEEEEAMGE

Compound in this experiment: c1ccc([C@@H]2C[C@H]2NC2CCNCC2)cc1
The experiment in a line: log2 fold change, soluble protein after heating vs DMSO (PISA); higher = thermal stabilisation; K562 lysate, 10 uM; active = over 0.2 and 3.5 SD of the protein, either way, in both replicates (recomputed). A digest of the protocol: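 Soluble protein was defined as the supernatant remaining after 21,000xg for 90 min, following pooling of heated aliquots and adjustment to 0.5% NP-40 at 4°C. Before that, crude K562 extract at 1 mg/mL protein in PBS pH 7.4 with 1 mM MgCl2 was treated with 10 μM compound for 30 min and heated for 3 min across 48°C-58°C. Quantification used TMTpro 16plex LC-MS/MS with channel sums equalised, and values are log-two fold changes in thermal stability relative to solvent controls from duplicates.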
IPP (UniProt Q9Y573): the log2 fold change is 0.02.

As to JAK3 (UniProt P52333), the log2 fold change was 0.254. With GNB4 (UniProt Q9HAV0) the figure was -0.05; with INTS3 (UniProt Q68E01), 0.074; with ISCA1 isoform 2 (UniProt Q9BUE6), 0.099. HSPBAP1 (UniProt Q96EW2): the log2 fold change is 0.006. To HSPA8 (UniProt E9PN89) belongs -0.393; to KATNBL1 (UniProt Q9H079), -0.071; to IRS2 (UniProt Q9Y4H2), -0.354. To KIAA0930 isoform 2 (UniProt Q6ICG6) belongs 0.031; to GORASP1 (UniProt Q9BQQ3), 0.042; to GSTP1 (UniProt P09211), 0.035. To ITGB1BP2 (UniProt Q9UKP3) belongs -0.029; to GMDS (UniProt O60547), 0.005. GIPC3 (UniProt Q8TF64): the log2 fold change was -0.075. To GYPA, A0A2R8Y7F9 belongs -0.163; to IGF2BP3 (UniProt O00425), -0.002. With HOMER3 (UniProt Q9NSC5) the figure was 0; with HNRNPUL1 (UniProt M0R247), -0.044. In the case of GTPBP6 (UniProt O43824), the log2 fold change was 0.118.

For the target HMGA1 isoform 2 (UniProt P17096), the log2 fold change was 0.419. On to KCTD20 (UniProt Q7Z5Y7), for which the log2 fold change was 0.078.

Turning to H3-3A (UniProt P84243), the log2 fold change was -0.004.
